Reference: PubChem BioAssay (NCI)
The panel holds about 79,000 compounds, 15% with a hit somewhere; the sample as a whole holds those more often. Rule as the data show it: active = growth inhibition above about 70%; inactive = the rest.

Experiments:
[1] = NCI Yeast Anticancer Drug Screen. Data for the rad50 strain (AID 155);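 also: 0% = growth of vehicle-only cultures of the same strain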; details: S. cerevisiae rad50 strain growth inhibition; at 50.0 µM; active compounds read high
Summary of the method: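 Inhibition values express reduced yeast growth in compound-treated cultures relative to vehicle-treated controls.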

[2] = NCI Yeast Anticancer Drug Screen. Data for the mec2-1 strain (AID 157); details: S. cerevisiae mec2-1 strain, at 50.0 µM, active compounds read high
Summary of the method: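 Cells of the genetically defined mec2-1 yeast strain are incubated with test compound. Inhibition of growth is calculated against vehicle-treated controls.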

[3] = NCI Yeast Anticancer Drug Screen. Data for the sgs1 mgt1 strain (AID 161);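 also: 0% = growth of cultures given vehicle only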; details: S. cerevisiae sgs1 mgt1 strain, at 50.0 µM, active compounds read high
Summary of the method: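 Mutant yeast exposed to compound; growth scored against vehicle-only wells.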

[4] = NCI Yeast Anticancer Drug Screen. Data for the cln2 rad14 strain (AID 165);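 also: 0% = growth equal to vehicle treated cultures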; details: S. cerevisiae cln2 rad14 strain, at 50.0 µM, active compounds read high
Summary of the method: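 The screen exposed genetically defined yeast (cln2 rad14) to test compounds and scored growth inhibition relative to vehicle-treated controls.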

[5] = NCI Yeast Anticancer Drug Screen. Data for the bub3 strain (AID 167); details: S. cerevisiae bub3 mutant strain, at 50.0 µM, active compounds read high
Summary of the method: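 Steps: expose the mutant yeast strain to compound; grow alongside vehicle-treated cultures; measure growth; express inhibition against the vehicle cultures.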

[6] = NCI Yeast Anticancer Drug Screen. Data for the mlh1 rad18 strain (AID 175); details: S. cerevisiae mlh1 rad18 strain growth inhibition; at 50.0 µM; active compounds read high
Summary of the method: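 Compound-treated yeast growth, normalised to vehicle controls. Strain bears defined DNA repair mutations.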

Measured: growth inhibition

Cc1cccc(C(=O)c2ccc(C)cc2C)c1
inactive: [1] 17.1% | [2] 6.65% | [3] -7.55% | [4] 6.75% | [5] -0.7% | [6] 5.4%

C=C(C/C(=C/S(C)=O)c1ccccc1)c1ccccc1 (stereo not given)
inactive: [1] 43.9% | [2] 12.3% | [3] 18.7% | [4] 29.6% | [5] 20.9% | [6] 34.4%

Cc1ccc(S(=O)c2cccs2)cc1 (stereo not given)
inactive: [1] 2.15% | [2] -28.1% | [3] -49% | [4] -38.9% | [5] -18% | [6] -28.8%

CCOC(=O)/C(N=O)=C(/C)O
inactive: [1] 13.8% | [2] 5.9% | [3] 4.8% | [4] -7.95% | [5] 11.4% | [6] 11.3%

CCOC(=O)C1=C(C)N(NC(=O)OC)C2(N)N(NC(=O)OC)C(C)=C(C(=O)OCC)C12C#N (stereo not given)
inactive: [1] -13.3% | [2] -3.2% | [3] -7.45% | [4] -5.7% | [5] 2.5% | [6] -18.4%

CCOC(OCC)C1CC=CCC1 (stereo not given)
inactive: [1] 0.1% | [2] -1.65% | [3] -6.7% | [4] -13.1% | [5] -6.4% | [6] -0.95%

CSCCCNC(=O)c1csc(-c2csc(CCNC(=O)[C@@H](NSc3ccccc3[N+](=O)[O-])[C@@H](C)O)n2)n1
inactive: [1] 0.15% | [2] 6.05% | [3] 1.3% | [4] -22.1% | [5] 0.95% | [6] 18.9%

O=[N+]([O-])c1ccc(C2CC(c3ccccc3)=NN2c2ccccc2)cc1 (stereo not given)
inactive: [1] 7.65% | [2] -8.85% | [3] 1.3% | [4] -8.9% | [5] 17.9% | [6] -9.05%

CCCCCCCCCCCCCCCCCC(=O)OCC1OC(OC)C(NC(=O)N(CCCl)N=O)C(O)C1O (stereo not given)
inactive: [1] 16.3% | [2] -6.85% | [3] -4.8% | [4] 13.7% | [5] 21.4% | [6] 9.15%

COc1cc2c(OC)cc1CSCc1sc(C)c(c1Br)CSC2
inactive: [1] 19.1% | [2] 21.5% | [3] 4.7% | [4] -26.6% | [5] 12.7% | [6] 14.8%

CCC(N)(C(=O)O)C(C)C (stereo not given)
inactive: [1] -25.7% | [2] -8.65% | [3] -12.1% | [4] -0.45% | [5] 8.4% | [6] -3.75%

CCOC(=O)C(=CNc1cccc(Cl)c1)C(=O)OCC
inactive: [1] -2.8% | [2] -11.4% | [3] -18.9% | [4] -26.9% | [5] 32.2% | [6] -19.9%

CCC1(C)C(=O)C(C)(CC)C1=O (stereo not given)
inactive: [1] 23.6% | [2] 20.6% | [3] 21.4% | [4] 0.6% | [5] 20% | [6] 6.85%

Cc1csc2nc3[nH]ncc3c(=O)n12
inactive: [1] -21.6% | [2] -59% | [3] -15.1% | [4] -9.85% | [5] -5.65% | [6] -14.9%

COc1cc(C2SC(N)=Nc3c2c(C)nn3C(=O)c2ccc(Cl)cc2)ccc1O (stereo not given)
inactive: [1] -36.7% | [2] 15.8% | [3] -9.55% | [4] -30.4% | [5] 16.8% | [6] -10.2%

C=CCCCN(c1ccc(C(=O)OCC)cc1)S(=O)(=O)c1ccc(C)cc1
inactive: [1] 28.3% | [2] -11.4% | [3] 12.1% | [4] 12.7% | [5] -6.1% | [6] 4.2%

CCCCOC(=O)c1ccc(NC(=O)CCC(C)Cl)cc1 (stereo not given)
inactive: [1] -15.7% | [2] 13.2% | [3] -2.1% | [4] -22.2% | [5] 16.8% | [6] 6.6%

Cc1ccc(C(=O)CC(C#N)c2ccccc2)cc1 (stereo not given)
inactive: [1] 25.6% | [2] 17.4% | [3] 13.4% | [4] 18.1% | [5] 5.55% | [6] 12.7%

COc1ccc(C(C#N)C(=O)CCC(=O)C(C#N)c2ccc(OC)c(OC)c2)cc1OC (stereo not given)
inactive: [1] 28.3% | [2] 2.9% | [3] -8.65% | [4] -15.3% | [5] -2.8% | [6] 26.8%

COc1cc(C=Nc2ccc(C)c(Cl)c2)ccc1OC(=O)c1ccccc1
inactive: [1] -22.2% | [2] -9.05% | [3] -8.3% | [4] -12.8% | [5] 3.5% | [6] -0.3%
